Compounds without any hit were thinned out: in the full panel of roughly 83,000, 20% have a hit.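 Compound tested at a single concentration for 48 hours in 96-well plates; a percent growth value below 10 was scored as active.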 Values without a mark were called inactive. The source made the active and inactive calls.

In the experiment the test system is HS 578T breast. Nature of the experiment: NCI-60 one-dose screen, 48 h (100 = growth as untreated, 0 = no growth, -100 = all killed). Particulars: 10 µM unless noted. The procedure: Growth inhibition of the HS 578T human tumor cell line is measured as a screen for anti-cancer activity. Cells are grown in 96 well plates and exposed to the test compound for 48 hours. Compounds are tested at a single concentration, which is 10^-5 M for most compounds. The reported endpoint is percent growth (GI% or GIPRCNT), where numbers from 0 - 100% represent growth inhibition, and numbers from -100% - 0 represent cell death. For example, a value of 40 represents 60% growth inhibition. A value of 0 means no net growth occurred over the course of the experiment. A value of -40 indicates 40% of cells at the beginning of the experiment died by the end of the experiment. A value of -100 means all cells are dead at the end of the experiment.
NCI-60 Human Tumor Cell Lines Screen was performed using the standard one-dose NCI protocol, which is described in more detail at https://dtp.cancer.gov/discovery_development/nci-60/default.htm.
Compounds with GIPRCNT values below 10 were considered active. Activity score was based on GIPRCNT using the following formula: […]
Score is 0 for GIPRCNT values of 100 or above, 50 for GIPRCNT values of 0, and 100 for GIPRCNT values of -100.
Turning to `C1CN(SSN2CCOCC2)CCO1`, the growth is 41% [100 µM].

For `Cc1ccccc1/C=C/C(=O)c1cccc(OCCCOc2cccc(C(=O)/C=C/c3ccccc3C)c2)c1`, the growth was 99.7% [3 µM]. In the case of `O=C(/C=C/c1cccs1)Nc1ncc(Cc2ccccc2F)s1`, the growth was 16%. As to `COc1ccc(C2=C(Br)C(=O)c3nc(C)ccc3C2=O)cc1`, the growth is 90.8%. `COc1cc(OC)c(/C=C/C(=O)c2c(OC)cccc2OC)c(OC)c1`: the growth was 88.7%. `N#CC1=C(N)Oc2c(c(=O)[nH]c3ccc(Cl)cc23)C12C(=O)c1ccccc1C2=O`: the growth was 83.3%.

Regarding `COc1ccc(Nc2nc(-c3cc(O)c(C)c(C)c3O)cs2)cc1`, the growth was 76.7%.

Turning to `N#Cc1nc(-c2ccc(F)cc2)oc1S(=O)(=O)N1CCCCC1`, the growth is 95.6%.

As to `O=C(Nc1ccccc1O)c1ccc(CNC(=O)c2sccc2Nc2ccnc(C(F)(F)F)c2)cc1`, the growth was 14.6%. Take `O=C(/C=C(/C=C/c1ccc2[nH]ccc2c1)OB(F)F)/C=C/c1ccc2[nH]ccc2c1`: the growth is 31.4%. Regarding `CC1CCN(CCOc2ccc(CNc3ccc4nc(CCC5CCCCC5)[nH]c4c3)cc2)CC1`, the growth is 27.5%.

In the case of `Cc1ccc2c(n1)C(=O)C(Br)=C(CC(C)C)C2=O`, the growth is 102%. Regarding `COc1ccc(-c2ccc(=O)oc2-c2cc(OC)c(OC)c(OC)c2)cc1O`, the growth was -2.33% (active). With `CCOC(=O)Cc1cnc(N/N=C(\C)c2cc3ccccc3o2)s1`, the growth is 100%. `O=c1[nH]c(-c2ccccc2)nc2sc3cc(O)ccc3c12`: the growth was 89%.

Regarding `N#Cc1ccc2c(c1)C(=O)c1c-2n(CCCN)c(=O)c2cc([N+](=O)[O-])ccc12`, the growth was -77.7% (active).

For the molecule `Cc1cc(S(=O)(=O)/N=C(\N)n2nc(C)c(C)c2C)c(SCc2ccccc2)cc1Cl`, the growth is 77.4%. As for `Cc1[nH]c(=O)[nH]c(=O)c1Br`, the growth is 104%. With `CCOC(=O)C1=C(c2ccccc2)N=C2SC=C(c3ccc(Cl)cc3)N2C1c1ccc(Br)cc1` (stereo not given), the growth was 77.9%.

As for `COc1cc(/C=C2/C=C(c3ccccc3)N(CCc3ccc(S(N)(=O)=O)cc3)C2=O)cc(OC)c1OC`, the growth is 98.2%. For `O=C(NNC(=O)c1ccc(NC(=O)c2ccccn2)cc1)Nc1ccc([N+](=O)[O-])cc1`, the growth is 75.6%.

For the molecule `C=CC[Se]C(=O)Cc1c(C)n(C(=O)c2ccc(Cl)cc2)c2ccc(OC)cc12`, the growth is -12.7% (active). As for `O=C(/C=C/c1ccccc1)Nc1ncc(Cc2ccccc2Cl)s1`, the growth is 28.2%. On to `COc1ccc(/C=N\Nc2nc(SCCC(C)C)nc(-c3ccc(OC)cc3)c2C#N)cc1`, for which the growth was 29.4%. As for `c1cnc2c(-c3nc4ccc5[nH]ncc5c4c4c3CCCC4)c[nH]c2c1`, the figure is 63.4%. As to `C=CCn1c(C)nc2ccc(Nc3nc(Nc4ccc5nc(C)n(CC=C)c5c4)c4ccccc4n3)cc21`, the growth was -41.4% (active). As for `COCCn1cc(-c2nc(-c3cc4cccnc4[nH]3)cs2)c2cc(OC)ccc21`, the figure is -4.1% (active); as for `CC(C)COc1nc2c(c(=O)n(C)c(=O)n2C)n1C`, 100%; as for `COc1cc(-c2nccc3[nH]c(-c4ccc5cc[nH]c5c4)nc23)cc(OC)c1OC`, 31.1%.

Consider `OB1OCc2cc(/C=C/c3cccc(C(F)(F)F)c3)ccc21`, for which the growth is 23.3%.

As to `COc1ccc(/C=C(\C#N)n2nnc3cc(F)c(F)cc32)cc1`, the growth was 92.1%. Turning to `Nc1ncc(-c2ccc3ncnc(Nc4cccc(Cl)c4)c3c2)cn1`, the growth is 16.4%. For `COCCNC(=O)Nc1ccc2nc(-c3cccs3)c(-c3cccs3)nc2c1` the value was 93.6%. Regarding `O=C(N/N=C/c1c(Cl)cccc1Cl)c1cccnc1Nc1cccc(C(F)(F)F)c1`, the growth was 112%.

On to `NC(=O)c1cc(I)ccc1NC(=O)/C=C/c1ccccc1`, for which the growth is -12.8% (active). `CCOC(=O)n1ccn(C)c1=S`: the growth is 132%. Consider `O=C(CSc1nnc(-c2cnccn2)n1-c1ccccc1)c1ccc(Cl)cc1`, for which the growth is 104%. On to `N#CC(C#N)N=Nc1ccc(Br)cc1`, for which the growth is 87.1%. With `C[C@@H](CO)[C@@H]1CCC=C2CC[C@]3(C)[C@H](CC[C@@H]4[C@@]5(C)CCCNC(C)(C)[C@@H]5CC[C@]43C)[C@H]21`, the growth is 69.8%. In the case of `Nc1n[nH]c2cccc(C#Cc3cccc(NC(=O)c4cc(F)cc(C(F)(F)F)c4)c3)c12`, the growth is 36.8%.

The values above are taken from PubChem BioAssay (NCI).
